Molecules are shown by their SMILES. Entries with a potency or affinity are not part of this list. Active and inactive are the calls of the source.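 Rule for the calls: active = fitted half-maximal concentration for loss of cell signal no higher than twice the top valid tested concentration; inconclusive = flat curve at 30 to 70% inhibition, or poor fit; inactive = flat within 30%, signal rise, or potency above limit.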

A short description of this experiment: cytotoxicity toward MDA-MB-231 breast cancer cells – cell-based, CellTiter-Glo luminescence, cherry-pick, cytotoxicity control for RAD54 inhibitor project, dose response (AID 651692).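 Note: more negative values mean stronger loss of viable cell signal.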 The settings on record: MDA-MB-231 viability, 24 h; series mostly up to 26 µM.
As for `CN1CCN(c2ccc(N)cc2)CC1`, the call was inactive.

For `CN1CCC(N(C)c2nc(-c3ccccc3)nc3ccccc23)CC1`, the result was inactive.

As to `CC(Cc1ccccc1)NCC(=O)Nc1cc(N(C)C)nc2ccccc12` (stereo not drawn), the call was inactive.

`COc1ccc2c(c1)[nH]c1c(C)nccc12`: the result was inactive.

As to `CCN1CCN(c2ccc(N)c(C)c2)CC1`, the outcome was inactive.

Regarding `Nc1ccc(CCN2CCCC2)cc1`, the outcome was inactive.

With `Nc1ccnn1C1CCNCC1`, the outcome was inactive.

Turning to `Cc1ccc(-c2nc(N(C)C3CCN(C)CC3)c3ccccc3n2)cc1`, the outcome was inactive.

For `Nc1ccc(C2(c3ccc(N)cc3)CN3CCC2CC3)cc1`, the compound was called inactive.

As to `Cc1nccc2c1[nH]c1ccccc12`, the outcome was inactive.

Regarding `O=C(NC1CN2CCC1CC2)c1cc(Cl)c([N+](=O)[O-])c2nc[nH]c12` (stereo not drawn), the outcome was inactive.

For `CCNCCNc1ccc([N+](=O)[O-])c2cccnc12`, the result was inactive.

On to `CN1CCN(c2cc(N3CCNCC3)ccc2[N+](=O)[O-])CC1`, for which the compound was classed as inactive.
